The panel holds about 79,000 compounds, 15% with a hit somewhere; the sample as a whole holds those more often. Calls of active or inactive are those of the source. No stated cut-off is given here; in the data, active means growth inhibition above about 70%; inactive means the rest.
Columns and labels:
[1] = NCI Yeast Anticancer Drug Screen. Data for the rad52 strain (AID 147);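 further: 0% = growth of vehicle-treated control cultures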; conditions: S. cerevisiae rad52 mutant growth inhibition, stronger effect = higher value
In short: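 Inhibition of yeast growth, referenced to vehicle controls, was the measured output for a strain with defective DNA damage repair.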

[2] = NCI Yeast Anticancer Drug Screen. Data for the wt1 strain (AID 149);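 further: 0% = growth of vehicle-treated wt1 cultures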; conditions: S. cerevisiae wt1 strain (SPY 50644) growth inhibition, stronger effect = higher value
In short: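 Measured: growth of wt1 yeast under compound versus vehicle treatment, reported as inhibition.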

[3] = NCI Yeast Anticancer Drug Screen. Data for the rad50EPP+ strain (AID 151);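 further: 0% = growth of vehicle-treated control cultures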; conditions: S. cerevisiae rad50 mutant strain, stronger effect = higher value
In short: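 Genetically defined yeast (rad50EPP+, DNA damage repair alteration) is grown with compound, and inhibition of growth is expressed relative to vehicle-treated controls.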

[4] = NCI Yeast Anticancer Drug Screen. Data for the mgt1 strain (AID 153); conditions: S. cerevisiae mgt1 mutant growth inhibition, stronger effect = higher value
In short: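 In the mgt1 strain, test compounds were added and growth inhibition was determined relative to vehicle-treated controls.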

[5] = NCI Yeast Anticancer Drug Screen. Data for the mec2-1 strain (AID 157); conditions: S. cerevisiae mec2-1 strain, stronger effect = higher value
In short: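 Each compound was tested on mec2-1 yeast, a strain altered in DNA damage repair or cell cycle control. Growth inhibition is reported relative to vehicle.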

[6] = NCI Yeast Anticancer Drug Screen. Data for the rad14 strain (AID 159);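 further: 0% = growth of vehicle-treated control cultures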; conditions: S. cerevisiae rad14 strain growth inhibition, stronger effect = higher value
In short: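 Here, inhibition of yeast growth was measured after compound exposure, using a strain with a genetic defect in DNA damage repair and vehicle-treated cultures as the reference.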

[7] = NCI Yeast Anticancer Drug Screen. Data for the sgs1 mgt1 strain (AID 161);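 further: 0% = growth of cultures given vehicle only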; conditions: S. cerevisiae sgs1 mgt1 strain, stronger effect = higher value
In short: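 Test agents were incubated with a DNA-repair-mutant yeast strain. Growth was then read and compared against vehicle-treated controls.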

[8] = NCI Yeast Anticancer Drug Screen. Data for the CLN2oe strain (AID 163);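 further: 0% = growth of vehicle-only control cultures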; conditions: S. cerevisiae CLN2oe strain, stronger effect = higher value
In short: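 First, the altered yeast strain was treated with each compound; second, its growth was measured; finally, inhibition was derived by comparison with vehicle controls.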

[9] = NCI Yeast Anticancer Drug Screen. Data for the cln2 rad14 strain (AID 165);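 further: 0% = growth equal to vehicle treated cultures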; conditions: S. cerevisiae cln2 rad14 strain, stronger effect = higher value
In short: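 Test compounds were added to cln2 rad14 yeast cultures; inhibition of growth was then determined by comparison with vehicle treatment.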

[10] = NCI Yeast Anticancer Drug Screen. Data for the bub3 strain (AID 167); conditions: S. cerevisiae bub3 mutant strain, stronger effect = higher value
In short: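 Whole-cell yeast assay. The mutant strain was incubated with compounds, and growth inhibition was determined by comparison with vehicle-treated cells.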

[11] = NCI Yeast Anticancer Drug Screen. Data for the wt2 strain (AID 169);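 further: 0% = growth of vehicle-treated yeast cultures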; conditions: S. cerevisiae wt2 strain growth inhibition, stronger effect = higher value
In short: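 The panel's yeast strains carry defined changes in DNA repair or cell cycle genes. Each strain is grown with compound, and growth loss is scored relative to vehicle.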

[12] = NCI Yeast Anticancer Drug Screen. Data for the mlh1 strain (AID 171);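 further: 0% = growth of vehicle-treated control cultures of the same strain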; conditions: S. cerevisiae mlh1 strain growth inhibition, stronger effect = higher value
In short: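 Inhibition values reflect reduced yeast growth in the presence of compound, referenced to vehicle controls, using a strain chosen for its alteration in DNA repair or cell cycle control.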

[13] = NCI Yeast Anticancer Drug Screen. Data for the sgs1 strain (AID 173);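 further: 0% = growth of vehicle-only control cultures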; conditions: S. cerevisiae sgs1 mutant, stronger effect = higher value
In short: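 Vehicle-treated cultures served as reference for growth inhibition of a yeast strain altered in DNA damage repair or cell cycle control after compound exposure.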

[14] = NCI Yeast Anticancer Drug Screen. Data for the mlh1 rad18 strain (AID 175); conditions: S. cerevisiae mlh1 rad18 strain growth inhibition, stronger effect = higher value
In short: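 Inhibition values reflect reduced growth of mutant yeast versus vehicle-treated controls following compound exposure; the mutations affect DNA damage repair.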

[15] = NCI Yeast Anticancer Drug Screen. Data for the rad18 strain (AID 177); conditions: S. cerevisiae rad18 mutant growth inhibition, stronger effect = higher value
In short: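 Steps: expose repair-mutant yeast to compound; measure growth; express as inhibition relative to vehicle control.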

[16] = NCI Yeast Anticancer Drug Screen. Data for the rad50 strain (AID 155);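 further: 0% = growth of vehicle-only cultures of the same strain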; conditions: S. cerevisiae rad50 strain growth inhibition, stronger effect = higher value
In short: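 Growth of the mutant yeast was measured after compound exposure and referenced to vehicle-treated cultures.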

[17] = at 5.0 µM (retest, dose inferred, filed as 0.5)
[18] = at 50.0 µM (retest, dose inferred, filed as 5.0)

Measured: growth inhibition

CC(C)=NOC(=O)Nc1ccc(Cl)cc1
active: [3]; at 33.0 µM 79% | [3]; at 100.0 µM 95% | [4]; at 100.0 µM 74% | [5]; [17] 76% | [5]; [18] 99% | [7]; [18] 92% | [7]; at 50.0 µM 72.8% | [9]; [17] 77% | [9]; [18] 90% | [10]; [18] 81% | [11]; at 100.0 µM 79% | [12]; at 100.0 µM 83% | [13]; at 100.0 µM 84% | [14]; [18] 99% | [15]; at 100.0 µM 72%
inactive: [1]; at 1.2 µM 1% | [1]; at 3.7 µM -7% | [1]; at 11.0 µM -8% | [1]; at 33.0 µM 15% | [1]; at 100.0 µM 66% | [2]; at 1.2 µM -24% | [2]; at 3.7 µM -27% | [2]; at 11.0 µM -21% | [2]; at 33.0 µM -18% | [2]; at 100.0 µM 14% | [3]; at 1.2 µM -32% | [3]; at 3.7 µM 18% | [3]; at 11.0 µM 23% | [4]; at 1.2 µM -41% | [4]; at 3.7 µM -60% | [4]; at 11.0 µM -56% | [4]; at 33.0 µM -11% | [5]; at 1.2 µM -40% | [5]; at 3.7 µM -26% | [5]; at 11.0 µM -24% | [5]; at 33.0 µM -7% | [5]; at 50.0 µM 29.9% | [5]; at 100.0 µM 47% | [6]; at 1.2 µM -48% | [6]; at 3.7 µM -50% | [6]; at 11.0 µM -30% | [6]; at 33.0 µM -25% | [6]; at 100.0 µM 45% | [7]; [17] 0% | [8]; at 1.2 µM -30% | [8]; at 3.7 µM -18% | [8]; at 11.0 µM -6% | [8]; at 33.0 µM 8% | [8]; at 100.0 µM 38% | [9]; at 50.0 µM 37.2% | [10]; at 1.2 µM -12% | [10]; at 3.7 µM -1% | [10]; [17] 28% | [10]; at 11.0 µM 0% | [10]; at 33.0 µM 8% | [10]; at 50.0 µM 47% | [10]; at 100.0 µM 64% | [11]; at 1.2 µM -34% | [11]; at 3.7 µM -25% | [11]; at 11.0 µM -21% | [11]; at 33.0 µM 5% | [12]; at 1.2 µM -25% | [12]; at 3.7 µM -17% | [12]; at 11.0 µM -22% | [12]; at 33.0 µM 21% | [13]; at 1.2 µM -16% | [13]; at 3.7 µM -12% | [13]; at 11.0 µM -14% | [13]; at 33.0 µM 33% | [14]; [17] 61% | [14]; at 50.0 µM 46.7% | [15]; at 1.2 µM -32% | [15]; at 3.7 µM -38% | [15]; at 11.0 µM -39% | [15]; at 33.0 µM 10%

C[C@@](O)(/C=C/[C@H]1CC=CC(=O)O1)[C@@H](C[C@@H](O)\C=C/C=C\C=C\CO)OP(=O)(O)O
inactive: [1]; at 1.2 µM 26% | [1]; at 3.7 µM 22% | [1]; at 11.0 µM 37% | [1]; at 33.0 µM 66% | [2]; at 1.2 µM 18% | [2]; at 3.7 µM 13% | [2]; at 11.0 µM 15% | [2]; at 33.0 µM 35% | [3]; at 1.2 µM 18% | [3]; at 3.7 µM 15% | [3]; at 11.0 µM 17% | [3]; at 33.0 µM 25% | [3]; at 100.0 µM 33% | [4]; at 1.2 µM 33% | [4]; at 3.7 µM 28% | [4]; at 11.0 µM 33% | [4]; at 33.0 µM 51% | [16]; at 1.2 µM 27% | [16]; at 3.7 µM 30% | [16]; [17] 1% | [16]; at 11.0 µM 41% | [16]; at 33.0 µM 62% | [16]; [18] 53% | [16]; at 50.0 µM 67.2% | [5]; at 1.2 µM 9% | [5]; at 3.7 µM 22% | [5]; [17] -2% | [5]; at 11.0 µM 25% | [5]; at 33.0 µM 46% | [5]; [18] 34% | [5]; at 50.0 µM 50.6% | [7]; [17] 17% | [7]; [18] 60% | [8]; at 1.2 µM 46% | [8]; at 3.7 µM 26% | [8]; at 11.0 µM 25% | [8]; at 33.0 µM 54% | [9]; [17] 5% | [9]; [18] 17% | [9]; at 50.0 µM 42.6% | [10]; at 1.2 µM 29% | [10]; at 3.7 µM 45% | [10]; [17] 34% | [10]; at 11.0 µM 63% | [11]; at 1.2 µM 4% | [11]; at 3.7 µM 19% | [11]; at 11.0 µM 20% | [11]; at 33.0 µM 39% | [12]; at 1.2 µM 21% | [12]; at 3.7 µM 20% | [12]; at 11.0 µM 34% | [12]; at 33.0 µM 61% | [13]; at 1.2 µM 33% | [13]; at 3.7 µM 32% | [13]; at 11.0 µM 42% | [13]; at 33.0 µM 59% | [14]; [17] -2% | [14]; [18] 48% | [14]; at 50.0 µM 19.3% | [15]; at 1.2 µM 40% | [15]; at 3.7 µM 34% | [15]; at 11.0 µM 41% | [15]; at 33.0 µM 54%
active: [1]; at 100.0 µM 90% | [2]; at 100.0 µM 81% | [4]; at 100.0 µM 86% | [16]; at 100.0 µM 92% | [5]; at 100.0 µM 84% | [7]; at 50.0 µM 73% | [8]; at 100.0 µM 82% | [10]; at 33.0 µM 86% | [10]; [18] 91% | [10]; at 50.0 µM 86.1% | [10]; at 100.0 µM 93% | [11]; at 100.0 µM 88% | [12]; at 100.0 µM 88% | [13]; at 100.0 µM 90% | [15]; at 100.0 µM 84%
